From PubChem BioAssay

Test system: Sam68 (KHDRBS1)
Assay: compounds binding KHDRBS1 protein – biochemical, small-molecule microarray, 635 nm fluorescence, primary screen (AID 1125);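 note: score merges 667 nm channel intensity with signal to noise over triplicate slides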
Conditions: higher = more signal

First: CCCN1C(=O)[C@@]2(CCC(=O)OC(C)(C)C)N=C(c3ccc(OCCCO)cc3)O[C@H]2c2ccccc21
Second: CCC[C@@H]1C=C(C(=O)O)[C@H](c2ccc(C)cc2)N1S(=O)(=O)c1ccc(C)cc1
The composite z-score of the first is lower: 1.31 for the first, 1.33 for the second.

Compared with `O=C(O)[C@H]1C[C@H]2C(=O)NCC(=O)N2[C@H]1c1ccc(O)cc1`, `COCC1=C2[C@@H](CCc3ccccc3)OB(O)C[C@@H]2[C@@H]2C(=O)N(Cc3ccccc3)C(=O)[C@@H]2C1` is lower in composite z-score: 0.0505 for the first, -0.42 for the second.

Compared with `CC(C)c1ccc(NN2C(C(O)c3ccc(N(C)C)cc3)C=CC3C(=O)N(c4ccccc4)C(=O)C32)cc1` (stereo unspecified), `CC(C)c1ccc(NN2C(C(O)c3c(F)cccc3Cl)C=CC3C(=O)N(c4ccccc4)C(=O)C32)cc1` (stereo unspecified) is lower in composite z-score: 1.29 for the first, 1.14 for the second.

Compared with `CC(C)=CCCC(C)=CC(O)C1C=CC2C(=O)N(c3ccccc3)C(=O)C2N1Nc1ccccc1` (stereo unspecified), `CC(C)NC(=O)[C@@]1(Cc2ccccc2I)c2ccccc2C(=O)N(Cc2ccccc2)[C@H]1c1ccc(CO)cc1` is higher in composite z-score: 1.27 for the first, 1.29 for the second.

`COC(=O)[C@@]1(Cc2ccc(OC)cc2)[C@H]2c3cc(C(=O)N4CCCC4)n(CCc4c[nH]c5cc(F)ccc45)c3C[C@H]2CN1C(=O)c1ccccc1` and `COC(=O)C(CC#Cc1ccc2c(c1)[C@]1(C(=O)N2)[C@H](c2ccc(OCCO)cc2)N2[C@H](c3ccccc3)[C@H](c3ccccc3)OC(=O)[C@H]2[C@@H]1C(=O)NC[C@H](O)c1ccccc1)C(=O)OC` are the same in composite z-score: 1.29 for the first, 1.29 for the second.

Compound `CC(C)N1CC=CC23O[C@@H]4C=CCOC(=O)[C@@H]4[C@H]2C(=O)N(CCO)[C@@H]3C1=O` (stereo partly specified) has a composite z-score of 0.557.
